Source: paper PMC6602471
Over roughly 1,300 sequences, “log fluorescence intensity” has its median near 8.9; the highest 2% begin near 13. The list comes from a sample in which the highest values are over-represented; it also holds similar and randomly drawn sequences.

Target: T1, ELK1 (Homo sapiens, UniProt P19419 1-428)
T1 sequence: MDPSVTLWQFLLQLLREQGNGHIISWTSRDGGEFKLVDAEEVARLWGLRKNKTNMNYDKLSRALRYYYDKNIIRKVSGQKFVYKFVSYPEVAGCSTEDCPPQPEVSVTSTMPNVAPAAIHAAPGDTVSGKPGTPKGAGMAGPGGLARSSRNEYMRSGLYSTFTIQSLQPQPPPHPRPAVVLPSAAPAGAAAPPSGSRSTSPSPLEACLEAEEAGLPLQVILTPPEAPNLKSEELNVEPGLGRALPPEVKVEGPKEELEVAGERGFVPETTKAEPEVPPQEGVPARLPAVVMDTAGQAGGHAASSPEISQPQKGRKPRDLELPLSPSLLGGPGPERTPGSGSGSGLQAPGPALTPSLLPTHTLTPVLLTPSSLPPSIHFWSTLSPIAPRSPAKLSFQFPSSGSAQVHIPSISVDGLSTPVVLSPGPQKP
Test: custom PBM; custom protein-binding microarray; buffer, salt, pH and temperature not stated; high values mean tight binding
Conditions: dsDNA, one strand shown

Sequence | binding signal
CGGAAGTGTCGTAAACGTCGGATATCCGGTTCCTCTGTCTTGATTCGCTTGACGCTGCTG | 12.5 log fluorescence intensity
TCCGGCTACCAGCTCCACCCAATTCAGGCCTTGTAGGTCTTGATTCGCTTGACGCTGCTG | 8.93 log fluorescence intensity
TACTGACTTATATATGCGGATGCACATGAATAGACCGTCTTGATTCGCTTGACGCTGCTG | 9.12 log fluorescence intensity
CGGAAGTGTCGTAAACGTCGGTTATCCGGTTCTTCTGTCTTGATTCGCTTGACGCTGCTG | 10.1 log fluorescence intensity
GCTGCTGGGGTGCATACCCCACCGGATGTGACCCCGGTCTTGATTCGCTTGACGCTGCTG | 9.94 log fluorescence intensity
GATTAATTTCTGCCATTATTCGCACGTGCCATAACAGTCTTGATTCGCTTGACGCTGCTG | 8.92 log fluorescence intensity
GCTGATGCGGTGCATACCCCACCGGATGTGACCCCGGTCTTGATTCGCTTGACGCTGCTG | 10.2 log fluorescence intensity
CGGAAGTGTCGTAAACGTCGAATATCCGGTTCTTCTGTCTTGATTCGCTTGACGCTGCTG | 11.7 log fluorescence intensity
GATTAATTTCTGCCCTTATTCGCACGTGCCCTAACAGTCTTGATTCGCTTGACGCTGCTG | 8.97 log fluorescence intensity
CACAATTTTTACAGTAATGTAGCACGCGGAACTCCTGTCTTGATTCGCTTGACGCTGCTG | 8.97 log fluorescence intensity
TATTAATTTCTGCCCTTATTCGCACGTGCCATAACAGTCTTGATTCGCTTGACGCTGCTG | 8.91 log fluorescence intensity
TCCGGCTACCAGCTCCACCCACTTCATGCCTTGTAGGTCTTGATTCGCTTGACGCTGCTG | 8.92 log fluorescence intensity
CGGAAGTGTCGTATACGTCGGATATCCGGTTCTTCTGTCTTGATTCGCTTGACGCTGCTG | 12.5 log fluorescence intensity
TACTGACTTTTATATGCGAATGCACATGAATAGACCGTCTTGATTCGCTTGACGCTGCTG | 8.97 log fluorescence intensity
CGGAAGTGTCGTAAACGTAGGATATCCGGTTCTTCTGTCTTGATTCGCTTGACGCTGCTG | 11.8 log fluorescence intensity
CGGAAGTGTCGTAAACGTGGGATATCCGGTTCTTCTGTCTTGATTCGCTTGACGCTGCTG | 11.4 log fluorescence intensity
CGGTAGTGTCGTAAACGTCGGATATCCGGTTCTTCTGTCTTGATTCGCTTGACGCTGCTG | 12.5 log fluorescence intensity
CGGAAGTGTCGTAAACCTCGGATATCCGGTTCTTCTGTCTTGATTCGCTTGACGCTGCTG | 12.2 log fluorescence intensity
GGAAAAAGGCCCAGGGTAACACCGGAAGTGGCCTTAGTCTTGATTCGCTTGACGCTGCTG | 10.9 log fluorescence intensity
CACAATTTTTACAGTAATGTAGCACGCGTTACTCCTGTCTTGATTCGCTTGACGCTGCTG | 9.11 log fluorescence intensity
CACTATTTTTACAGTAATGTAGCACGCGTAACTCCTGTCTTGATTCGCTTGACGCTGCTG | 8.94 log fluorescence intensity

Sequence | binding signal
CAGCATAGGACTTCTTCCCTGAAACAATTGATAACCGTCTTGATTCGCTTGACGCTGCTG | 8.97 log fluorescence intensity
GTGTATAGGATCCCATCCAACACACCTGTTAAAATGGTCTTGATTCGCTTGACGCTGCTG | 8.91 log fluorescence intensity
CACAATTTTTACAGTAATTTAGCACGCGTAACTCCTGTCTTGATTCGCTTGACGCTGCTG | 8.93 log fluorescence intensity
GCTGCTGCGGTGCTTACCCCACCGGATGTGACCCCGGTCTTGATTCGCTTGACGCTGCTG | 10.2 log fluorescence intensity
GGAAAAAGGCCCAGGATAACACCGGAAGTGGGCTTAGTCTTGATTCGCTTGACGCTGCTG | 11.1 log fluorescence intensity
TAAAGGGAACACGGTTGTGGTAGTTCCGGGTATTAAGTCTTGATTCGCTTGACGCTGCTG | 11.2 log fluorescence intensity
TAAAGGGAAGACGGTTGTGGTAGTTCCGGGAATTAAGTCTTGATTCGCTTGACGCTGCTG | 11.2 log fluorescence intensity
TAAAGGGAAGACGGATGTGGTAGTTCCGGGTATTAAGTCTTGATTCGCTTGACGCTGCTG | 12.6 log fluorescence intensity
GCTGCTGCGGTGCATACCCCACCGGATGTGACTCCGGTCTTGATTCGCTTGACGCTGCTG | 10.3 log fluorescence intensity
TGTCGGGTAAGGGAATGTACATCACGTGAATGAAAAGTCTTGATTCGCTTGACGCTGCTG | 8.92 log fluorescence intensity
ATGGGACTTGACCCAACTCTGCCACGTGGGTCGTTTGTCTTGATTCGCTTGACGCTGCTG | 8.96 log fluorescence intensity
CTGGGACTTGGCCCAACTCTGCCACGTGGGTCGTTTGTCTTGATTCGCTTGACGCTGCTG | 8.95 log fluorescence intensity
CGGAAGTGTCGTAAACGTCAGATATCCGGTTCTTCTGTCTTGATTCGCTTGACGCTGCTG | 11.2 log fluorescence intensity
CAGCATAGGACTCCTTCCCTGAAGCAATTGATAACCGTCTTGATTCGCTTGACGCTGCTG | 8.92 log fluorescence intensity
GACTAATTTCTGCCCTTATTCGCACGTGCCATAACAGTCTTGATTCGCTTGACGCTGCTG | 8.95 log fluorescence intensity
CGGAATTGTCGTAAACGTCGGATATCCGGTTCTTCTGTCTTGATTCGCTTGACGCTGCTG | 12.8 log fluorescence intensity
CGGAAGTGTCGGAAACGTCGGATATCCGGTTCTTCTGTCTTGATTCGCTTGACGCTGCTG | 13.5 log fluorescence intensity
CACAATTTTTACAGTAATGTAGCACGCGTAATTCCTGTCTTGATTCGCTTGACGCTGCTG | 8.98 log fluorescence intensity
GCTGCTGCGGTGCATACCCCACCGGATGTGACCTCGGTCTTGATTCGCTTGACGCTGCTG | 10.1 log fluorescence intensity
GCTGCTGCGGTGCATACCCCACCGGATGTGCCCCCGGTCTTGATTCGCTTGACGCTGCTG | 10.2 log fluorescence intensity
CGGAAGTGTCGTTAACGTCGGATATCCGGTTCTTCTGTCTTGATTCGCTTGACGCTGCTG | 12.6 log fluorescence intensity

Sequence | binding signal
GCTCCTGCGGTGCATACCCCACCGGATGTGACCCCGGTCTTGATTCGCTTGACGCTGCTG | 10.3 log fluorescence intensity
CGGGGACTTGACCCAACTCTGCCACGTGGGTCGTTTGTCTTGATTCGCTTGACGCTGCTG | 8.96 log fluorescence intensity
GATTAATTTCTTCCCTTATTCGCACGTGCCATAACAGTCTTGATTCGCTTGACGCTGCTG | 9.19 log fluorescence intensity
CGGAAGTGTCGTAGACGTCGGATATCCGGTTCTTCTGTCTTGATTCGCTTGACGCTGCTG | 12.3 log fluorescence intensity
GGAATAAGGCCCAGGGTAACACCGGAAGTGGGCTTAGTCTTGATTCGCTTGACGCTGCTG | 10.9 log fluorescence intensity
TAAAGGGAAGATGGTTGTGGTAGTTCCGGGTATTAAGTCTTGATTCGCTTGACGCTGCTG | 10.9 log fluorescence intensity
CGGAAGTGTCGTAAATGTCGGATATCCGGTTCTTCTGTCTTGATTCGCTTGACGCTGCTG | 12.7 log fluorescence intensity
GTGTATAGGATCCCATCCAACACACGTGTTAATATGGTCTTGATTCGCTTGACGCTGCTG | 8.92 log fluorescence intensity
CTGGGACTTGACCCAAATCTGCCACGTGGGTCGTTTGTCTTGATTCGCTTGACGCTGCTG | 9 log fluorescence intensity
CGGAAGTGTCGTAAACGTCGCATATCCGGTTCTTCTGTCTTGATTCGCTTGACGCTGCTG | 11.6 log fluorescence intensity
TCCGGCTACCAGTTCCACCCACTTCAGGCCTTGTAGGTCTTGATTCGCTTGACGCTGCTG | 9.18 log fluorescence intensity
GTGTCTAGGATCCCATCCAACACACGTGTTAAAATGGTCTTGATTCGCTTGACGCTGCTG | 8.94 log fluorescence intensity
CTGCATAGGACTTCTTCCCTGAAGCAATTGATAACCGTCTTGATTCGCTTGACGCTGCTG | 8.94 log fluorescence intensity
TACTTACTTATATATGCGAATGCACATGAATAGACCGTCTTGATTCGCTTGACGCTGCTG | 9.06 log fluorescence intensity
GCTGCTGCGTTGCATACCCCACCGGATGTGACCCCGGTCTTGATTCGCTTGACGCTGCTG | 10.1 log fluorescence intensity
TACTGACTAATATATGCGAATGCACATGAATAGACCGTCTTGATTCGCTTGACGCTGCTG | 8.92 log fluorescence intensity
TCCGGCTCCCAGCTCCACCCACTTCAGGCCTTGTAGGTCTTGATTCGCTTGACGCTGCTG | 8.92 log fluorescence intensity
CGGAAGTGTCGTAAACATCGGATATCCGGTTCTTCTGTCTTGATTCGCTTGACGCTGCTG | 12.6 log fluorescence intensity
AGGAAGTGTCGTAAACGTCGGATATCCGGTTCTTCTGTCTTGATTCGCTTGACGCTGCTG | 12.3 log fluorescence intensity
CGGAAGTGTCGTAAACGTCGGATATCCGGTTCTACTGTCTTGATTCGCTTGACGCTGCTG | 12.4 log fluorescence intensity
CGGAAGTGACGTAAACGTCGGATATCCGGTTCTTCTGTCTTGATTCGCTTGACGCTGCTG | 12.3 log fluorescence intensity

Sequence | binding signal
CGGAAGCGTCGTAAACGTCGGATATCCGGTTCTTCTGTCTTGATTCGCTTGACGCTGCTG | 12.5 log fluorescence intensity
TACTGAGTTATATATGCGAATGCACATGAATAGACCGTCTTGATTCGCTTGACGCTGCTG | 8.97 log fluorescence intensity
CGGAAGTGTGGTAAACGTCGGATATCCGGTTCTTCTGTCTTGATTCGCTTGACGCTGCTG | 12 log fluorescence intensity
CAGCATAGGACTTCTTCCCTGAAGCAATTGATACCCGTCTTGATTCGCTTGACGCTGCTG | 8.91 log fluorescence intensity
CGGAAGTGTCGTAAACGTCGGATATCCGGTTCTTTTGTCTTGATTCGCTTGACGCTGCTG | 12.5 log fluorescence intensity
CACAATTTTTACAGTAATGTAGCATGCGTAACTCCTGTCTTGATTCGCTTGACGCTGCTG | 8.94 log fluorescence intensity
CGGAAATGTCGTAAACGTCGGATATCCGGTTCTTCTGTCTTGATTCGCTTGACGCTGCTG | 12.6 log fluorescence intensity
CGGAAGTGTCGTAAAGGTCGGATATCCGGTTCTTCTGTCTTGATTCGCTTGACGCTGCTG | 12.4 log fluorescence intensity
CGGAAGTGTCGTAAACGTCGGATATCCGGTTCTTATGTCTTGATTCGCTTGACGCTGCTG | 12.4 log fluorescence intensity
GTGTATAGGATCCCATCCAACACACGTGTTCAAATGGTCTTGATTCGCTTGACGCTGCTG | 8.97 log fluorescence intensity
CGGACGTGTCGTAAACGTCGGATATCCGGTTCTTCTGTCTTGATTCGCTTGACGCTGCTG | 12.2 log fluorescence intensity
CTGGGACTTGATCCAACTCTGCCACGTGGGTCGTTTGTCTTGATTCGCTTGACGCTGCTG | 8.95 log fluorescence intensity
GGAAAAAGGCCCGGGGTAACACCGGAAGTGGGCTTAGTCTTGATTCGCTTGACGCTGCTG | 11.8 log fluorescence intensity
CGGAAGTGTCTTAAACGTCGGATATCCGGTTCTTCTGTCTTGATTCGCTTGACGCTGCTG | 12.1 log fluorescence intensity
CTGGGATTTGACCCAACTCTGCCACGTGGGTCGTTTGTCTTGATTCGCTTGACGCTGCTG | 9.02 log fluorescence intensity
GGAAAAAGGCCCAGGGAAACACCGGAAGTGGGCTTAGTCTTGATTCGCTTGACGCTGCTG | 11.4 log fluorescence intensity
CACAATTTTTACAGTAATGTAGCACGCGTAGCTCCTGTCTTGATTCGCTTGACGCTGCTG | 9.06 log fluorescence intensity
CGGAAGTGTCGTAAACGTCGGATATCCGGTTATTCTGTCTTGATTCGCTTGACGCTGCTG | 12.5 log fluorescence intensity
